Source: PubChem BioAssay (National Center for Advancing Translational Sciences (NCATS))
The list is not random: actives were taken first. Their share in the collection is about 21%.
Shiga inhibitor: inhibitors of Shiga toxin in Vero cells; Vero cells, Shiga toxin protein synthesis inhibition reporter; inhibition, % at 38.7 µM; 290,000 tested, 9.2% active; AID 2315; in the data active means inhibition mostly above about 28%, no sharp cut-off; inactive means mostly below about 43%; further: 0% is about no effect
CHX counter: affects cycloheximide protein synthesis inhibition readout, counter-screen; cell reporter, cycloheximide protein synthesis inhibition counterscreen; max response, %; 300,000 tested, 12% active; in the data active means max response mostly above about 13%, no sharp cut-off; inactive means mostly below about 14%; further: read at 38.3 µM for the half of the compounds with a filed dose; 0% is about no effect
Pf growth 48h: inhibits P. falciparum growth in the first generation, 48 h | P. falciparum luciferase growth in erythrocytes, 48 h | Potency, µM (doses to about 28.7 µM), inactives show at the highest dose activity change, negative = inhibition, actives largely listed as inhibitors | 310,000 tested, 5.9% active | AID 504832; further: potency means the concentration at half of the fitted maximal effect; on the % scale 0 is the no-effect control and ±100 the full control effect
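Erythrocytes infected with P. falciparum carrying an integrated firefly luciferase reporter (2% hematocrit, 0.1% parasitemia final) were exposed to compounds in RPMI 1640 with 0.5% Albumax at 37 C, 5% CO2. Growth inhibition was scored as reduced luminescence.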
Pf growth 96h: P. falciparum growth inhibition at 96 hours; P. falciparum luciferase reporter growth, 96 h; Potency, µM (top dose mostly 28.7 µM), for the others: top-dose activity change, negative = inhibition, actives largely listed as inhibitors; 320,000 tested, 6.9% active; further: potency means the concentration at half of the fitted maximal effect; on the % scale 0 is the no-effect control and ±100 the full control effect
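P. falciparum expressing integrated firefly luciferase grown in erythrocytes (2% hematocrit, 0.05% parasitemia final) with compounds for 96 hours at 37 C, 5% CO2. Growth inhibition read as loss of luminescence after adding luciferase detection reagent.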
Starred values were filed as active, the others as inactive; i = inactive; ? = inconclusive; nt = not tested or not shown; + = active, no number. Unless noted, the call rests on the fitted dose curve; in most records, active means well fitted inhibition curve with a large enough effect; inconclusive means small, poorly fitted or top-dose-only effect, or another doubt; inactive means no such curve, though single readings can be large or run the other way.

SMILES	Shiga inhibitor	CHX counter	Pf growth 48h	Pf growth 96h
CC(C)OC(=O)c1cccc(NC(=O)c2ccccc2)c1	69.5*	26.1*	211.3%	145.5%
CSc1nc(NCc2ccccc2)c2c3c(sc2n1)CN(C)CC3	53.0*	19.2*	13.1µM*	?
Fc1ccc(-c2nc(-c3cnccn3)no2)c(Cl)c1	83.3*	40.3*	291.2%	233.1%
CCc1cc(-c2n[nH]c(C)c2-c2ccc3c(c2)OCCO3)c(O)cc1O	-12.1	5.0	nt	nt
O=C(Cc1c[nH]c2ccccc12)NCc1ccc(Cl)cc1Cl	44.6*	12.0	22.4%	33.1%
Cc1cccc(NS(=O)(=O)c2cccc(C(=O)NCC(c3ccco3)N(C)C)c2)c1 (stereo not drawn)	nt	nt	?	-18.1%
COc1ccc(C(CC(=O)Nc2cc(OC)cc(OC)c2)n2cccc2)cc1 (stereo not drawn)	-5.7	-1.4	13.1µM*	?
CC1CCCC(C)N1CCNC(=O)CCc1nnc2n(Cc3ccccc3)c(=O)c3ccccc3n12 (stereo not drawn)	-2.0	-2.8	?	11.7µM*
COc1cc(NC(=O)Cn2c([N+](=O)[O-])cnc2C)c(OC)cc1Cl	nt	-3.6	?	?
O=C(C1=C[C@@H](c2csc3ccccc23)C[C@@H](OCc2ccc(CO)cc2)O1)N1CCN(Cc2ccccc2)CC1	-5.7	-2.0	?	5.22µM*
COc1ccc(-c2csc(Nc3ncccc3C)n2)cc1OC	139.1*	33.8*	26.1%	?
CN(C)c1cccc(C(=O)NNC(=O)/C=C/c2cccs2)c1	nt	nt	9.8%	-0.5%
CCc1sc(C(=O)Nc2cccc(C(C)=O)c2)cc1C	15.8	27.5*	74.8%	72.2%
C=CCNC(=O)C(=O)NCC1CCCN1S(=O)(=O)c1cccs1 (stereo not drawn)	nt	nt	?	-23.1%
Cc1cc(C(=O)CSc2nnnn2C)c(C)n1-c1ccc2c(c1)OCCO2	142.4*	37.5*	1.4%	nt
CN(C)c1ccc(/C=C2\C(=O)Nc3ccccc32)cc1	78.4*	76.4*	nt	nt
Cc1ccc(/C=c2\sc3nc(-c4ccco4)nn3c2=O)o1	8.0	8.9	10.2%	?
O=C(CSc1ncnc2ccccc12)c1ccco1	56.6	25.1*	96.7%	4.5%
COC(=O)c1cccc(C23CC4(C2)[C@H](CN(Cc2ccc(C(F)(F)F)cc2)[C@@H]4c2ccccc2)C3c2ccc(C(F)(F)F)cc2)c1 (stereo partly drawn)	13.8	-4.6	10.4µM*	?
Cc1c([N+](=O)[O-])cc(C(=O)Nc2ccc(NC(=O)c3ccco3)cc2)cc1[N+](=O)[O-]	-7.6	-5.1	?	4.1%
Cn1cnc2c(=O)[nH]cc([N+](=O)[O-])c21	1.7	-3.8	?	?
COc1ccc(OC)c(S(=O)(=O)Nc2ccc(O)c3ccccc23)c1	34.6*	25.9*	1.17µM*	nt
O=S(=O)(c1ccccc1)c1ncc(C(F)(F)F)cc1Cl	15.9	17.0	10.4µM*	?
O=C(Nn1c(=S)[nH]c2ccccc2c1=O)c1ccncc1	24.5	-3.3	41.7%	?
CN(C)/C=C1\SC(=S)N(N2C(=O)C3C4C=CC(C4)C3C2=O)C1=O (stereo not drawn)	-6.2	2.1	-20.1%	12.0%
SMILES	Shiga inhibitor	CHX counter	Pf growth 48h	Pf growth 96h
CN1CCc2cc(O)c(O)cc2C1Cc1ccc(O)c(O)c1 (stereo not drawn)	-17.5	-6.5	nt	nt
CCOc1ccc(OCC(=O)OCC(=O)NNC(=O)c2ccc([N+](=O)[O-])cc2)cc1	nt	nt	1.6%	17.8%
Cc1ccc(Sc2ncccc2C(=O)NCC(c2ccc(F)cc2)N2CCOCC2)cc1C (stereo not drawn)	nt	nt	11.7µM*	?
COc1ccc(-c2nnc(N(C)C(=O)c3ccno3)s2)cc1	60.2*	26.0*	109.0%	?
CN1CCN(C(=S)c2ccc(-c3cccc(Cl)c3Cl)o2)CC1	+	39.9*	184.8%	201.5%
COc1ccc(-c2cc(C(=O)NCc3ccco3)c3ccccc3n2)c(OC)c1	-4.3	10.4	?	-27.3%
CCCCCc1ccc(C)cc1O	nt	nt	4.0%	4.4%
CCSc1nnc(NC(=O)C2(C)Cc3ccccc3C(=O)O2)s1 (stereo not drawn)	1.7	-0.8	13.1µM*	-3.9%
Cc1ccc(NC(=O)CCN2CCCCC2)cc1	41.5*	28.5*	172.1%	-10.3%
O=[N+]([O-])c1ccc2nc(-c3ccncc3)[nH]c2c1	29.7	32.5*	2.08µM*	5.22µM*
Clc1ccc(CN2CC[C@H]3C=CCc4cccc(c43)C2)cc1	nt	nt	3.7µM*	1.85µM*
Cc1ccc(N/N=C/c2ccc3c(c2)OCCO3)cc1Cl	27.7*	55.4*	?	-20.2%
CC1CCN(S(=O)(=O)c2c[nH]c(=O)[nH]c2=O)CC1	nt	nt	-2.4%	1.3%
COc1ccccc1N(Cc1ccccc1)S(=O)(=O)c1cccc(C(=O)Nc2cccc(C)n2)c1	1.7	10.4	9.28µM*	?
